This is a sample that favours compounds with a hit; in the whole collection about 2.9% have one here.
MEKK2 WT-MEK5: raises or lowers MEK5 binding to wildtype human MEKK2 PB1 domain | Q9Y2U5 | bead flow cytometry, Alexa488-MEK5 binding to MEKK2 WT; actives lie on both sides | binding response (% of control), % at 10 µM | 290,000 tested, 1.1% active; in the data active = binding response below about 67% or above about 130%
GRK2 inh: human GRK2 inhibition via aptamer displacement; 330,000 tested, 0.59% active; bead flow cytometry, FAM-aptamer displacement from GRK2; inhibition of aptamer binding, % at 10 µM; AID 488847; P25098;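 active = inhibition of aptamer binding above 40%, roughly 3 SD of noise, on plates passing a quality check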;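 also: median bead fluorescence of bound FAM aptamer so fluorescent compounds give negative values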
Target sequence (P25098 whole entry, looked up): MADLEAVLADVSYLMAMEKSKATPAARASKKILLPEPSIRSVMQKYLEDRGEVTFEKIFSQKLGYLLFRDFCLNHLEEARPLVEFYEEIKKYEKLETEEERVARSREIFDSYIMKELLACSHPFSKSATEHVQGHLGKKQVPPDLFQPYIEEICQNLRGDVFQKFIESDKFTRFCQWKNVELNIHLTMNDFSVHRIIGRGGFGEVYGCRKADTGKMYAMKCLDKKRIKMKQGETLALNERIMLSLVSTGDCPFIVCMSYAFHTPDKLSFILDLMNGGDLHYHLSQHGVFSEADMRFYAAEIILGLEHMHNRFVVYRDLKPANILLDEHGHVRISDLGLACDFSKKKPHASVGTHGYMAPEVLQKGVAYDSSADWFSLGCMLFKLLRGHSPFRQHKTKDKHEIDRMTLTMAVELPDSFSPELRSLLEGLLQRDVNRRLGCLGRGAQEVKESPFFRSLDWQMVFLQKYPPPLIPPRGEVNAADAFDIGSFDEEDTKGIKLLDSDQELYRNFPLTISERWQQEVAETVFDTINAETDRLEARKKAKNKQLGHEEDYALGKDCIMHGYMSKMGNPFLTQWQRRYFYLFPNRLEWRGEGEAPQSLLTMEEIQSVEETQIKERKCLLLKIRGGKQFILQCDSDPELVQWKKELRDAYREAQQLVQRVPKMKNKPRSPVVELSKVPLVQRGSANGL
Beta2AR agonist: agonists of human beta-2 adrenergic receptor inducing internalization; P07550; response, % (test concentration not listed); 340,000 tested, 0.43% active; Am2.2-beta2AR cells, FAP receptor internalization, flow cytometry; AID 504454;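 active = response above a set limit, near 3 SD of response in nonfluorescent compounds, cut at about 42% in these data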
MEKK3 PB1 HTS: modulators (inhibitors or enhancers) of MEK5 binding to human MEKK3 PB1 domain | Q99759 | bead-based flow cytometry, Alexa488-MEK5 binding to MEKK3; actives lie on both sides; 0 = blocked by unlabeled MEK5, 100 = vehicle | binding response (% of control), % at 10 µM | 290,000 tested, 1.4% active;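 active = binding response more than 3 SD above or below the average of its plate-row segment, actives on both sides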;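 also: Alexa488 bead fluorescence after subtracting the streptavidin-only scavenger bead signal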
MEKK2mut PB1 HTS: signal of MEK5 binding to mutant human MEKK2 PB1 domain; percent response, % at 10 µM; bead flow cytometry, Alexa488-MEK5 binding to MEKK2 mutant; 290,000 tested, 0.35% active; AID 1530; in the data active = percent response above about 24%, passing the limit was not always enough
MEKK2wt confirm: raises or lowers MEK5 binding to wildtype human MEKK2, retest. 5,900 tested, 2.4% active. shares compounds with MEKK3 PB1 HTS. AID 1892. bead flow cytometry, Alexa488-MEK5 binding to MEKK2 WT; actives lie on both sides. binding response (% of control), % at 10 µM; in the data active = binding response below about 16% or above about 210%; inactive = in between
MEKK2mut-MEK5: signal of MEK5 binding to mutant human MEKK2, retest; AID 1893; percent response, % at 10 µM; bead flow cytometry, Alexa488-MEK5 binding to MEKK2 mutant; 5,900 tested, 2% active; shares compounds with MEKK3 PB1 HTS; in the data active = percent response mostly above about 71%, no sharp cut-off; inactive = mostly below about 38%;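 also: higher means compound restores mutant binding toward wildtype level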
MEKK3-MEK5 inh: MEKK3-MEK5 PB1 inhibition, single concentration confirmation; shares compounds with MEKK3 PB1 HTS; bead flow cytometry, Alexa488-MEK5 binding to MEKK3; stronger effect = lower value; binding response (% of control), % at 10 µM; 5,900 tested, 1.8% active; AID 1894;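 active = binding response below 72% of control, or above a set upper limit, though filed actives all read lower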;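 also: 100% = DMSO only wells and 0% = binding blocked by excess unlabeled MEK5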
Active calls of the source: *; . = no result shown; [ ] = dose if it differs, or a comment.

SMILES	MEKK2 WT-MEK5	GRK2 inh	Beta2AR agonist	MEKK3 PB1 HTS	MEKK2mut PB1 HTS	MEKK2wt confirm	MEKK2mut-MEK5	MEKK3-MEK5 inh
O=[N+]([O-])c1ccc(S(=O)(=O)N2CCN(c3ccc(N4CCOCC4)nn3)CC2)cc1	.	0.0	4.2	.	.	.	.	.
CCOC(=O)C(NC(=O)Nc1ccc(F)cc1F)(Oc1ccc(F)cc1)C(F)(F)F (configuration not stated)	104.0	1.0	-4.6	128.0*	3.0	105.0	8.0	106.0
CC(C)(C)C(=O)Nc1ccc(/C=C/C(=O)c2ccco2)cc1	104.0	2.0	6.6	100.0	2.0	.	.	.
CCCCCOc1ccc(/C(C)=N/NC2=NCCN2)cc1	148.0*	0.0	15.1	106.0	20.0	129.0	10.0	93.0
COC(=O)c1ccnc(/C=N/O)c1	85.0	2.0	-2.6	80.0*[inhibitor]	-10.0	96.0	-6.0	102.0
COc1ccc(CCn2c(C)cc(C(=O)COC(=O)c3ccc(NC(=O)CC#N)cc3)c2C)cc1	103.0	0.0	12.1	102.0	1.0	.	.	.
FC(F)(F)c1cc(CCN2CCNC[C@@H]2Cc2ccccc2)cc(C(F)(F)F)c1	146.0*	0.0	31.8	113.0	15.0	136.0	39.0	111.0
O=C(Nc1cc(-c2nc3ccccc3s2)ccc1Cl)c1ccc2c(c1)OCO2	95.0	2.0	-5.8	100.0	-2.0	.	.	.
COc1ccc2c(c1OC)C(=O)N(c1cccc(/C=C/C(=O)O)c1)C2	100.0	1.0	5.3	102.0	0.0	.	.	.
CCCNC(=O)c1onc(CSc2ccc(Cl)cc2)c1C(=O)NC(C)C	.	1.0	-0.8	.	.	.	.	.
O=C(Nc1ccc([N+](=O)[O-])cc1)/C(=C/c1cccc([N+](=O)[O-])c1)NC(=O)C1CCCCC1	99.0	0.0	0.4	101.0	0.0	.	.	.
CCCNC(=O)c1ccc(N2CCC3(CC2)CC(c2cccc(Br)c2)=NO3)c([N+](=O)[O-])c1	92.0	1.0	-4.1	100.0	-10.0	.	.	.
O=C(NNC(=S)NCc1ccco1)c1cccs1	95.0	0.0	2.1	99.0	6.0	.	.	.
CC(C(=O)NCCS(=O)(=O)c1ccc(Cl)cc1)S(=O)(=O)c1ccccc1 (configuration not stated)	139.0	2.0	-4.1	152.0*	8.0	106.0	4.0	102.0
COc1ccccc1NC(=O)CCCCC(=O)Nc1ccccc1OC	109.0	0.0	-7.5	106.0	3.0	.	.	.
CCCCn1c(N)c(N(CCOC)C(=O)c2c(CC)noc2C)c(=O)[nH]c1=O	.	1.0	3.4	.	.	.	.	.
Cc1ccc(NC(NC(=O)c2ccccc2[N+](=O)[O-])C(Cl)(Cl)Cl)cc1 (configuration not stated)	109.0	5.0	4.1	133.0*	0.0	98.0	3.0	99.0
COc1ccc(CNC(=O)C(c2ccco2)N(C(=O)c2ccccn2)c2ccccc2)cc1 (configuration not stated)	55.0*[inhibitor]	5.0	-2.5	59.0*[inhibitor]	-15.0	96.0	-4.0	98.0
CCc1cccc(CC)c1NC(=O)COC(=O)c1ccccc1-c1nc2ccccc2s1	72.0	0.0	13.7	48.0*[inhibitor]	-2.0	93.0	-6.0	102.0
CCN(Cc1ccccc1)S(=O)(=O)c1ccc(C(=O)N(CCCN(C)C)c2nc3c(C)c(C)ccc3s2)cc1	.	0.0	33.9	.	.	.	.	.
O=C(CN1CCN(C(=O)c2cccs2)CC1)NC1CCCCC1	88.0	2.0	0.2	81.0*[inhibitor]	-11.0	96.0	-10.0	96.0
Cc1ccc(/C=C/C(=O)O)cc1S(=O)(=O)NCCO	98.0	3.0	-0.8	98.0	10.0	.	.	.
CCCn1c(CN2CCCCC2C)nc2c1c(=O)n(C)c(=O)n2C (configuration not stated)	99.0	0.0	-15.9	100.0	-1.0	.	.	.
CCOc1cc(N2CCOCC2)c(OCC)cc1NC(=O)c1ccc(OCc2c(C)noc2C)c(OC)c1	105.0	2.0	3.4	131.0*	1.0	104.0	6.0	102.0
CCOC(=O)/C(C#N)=C\c1c(OCC)n(CC)c2ccccc12	109.0	0.0	1.9	134.0*	1.0	104.0	1.0	106.0
SMILES	MEKK2 WT-MEK5	GRK2 inh	Beta2AR agonist	MEKK3 PB1 HTS	MEKK2mut PB1 HTS	MEKK2wt confirm	MEKK2mut-MEK5	MEKK3-MEK5 inh
COc1ccc(C(=O)/C=C/c2cn(CC(O)CN3CCN(C)CC3)c3ccccc23)cc1OC (configuration not stated)	120.0	0.0	-25.2	98.0	8.0	.	.	.
CCOC(=O)/C=C(\C)Sc1cc(=O)oc2ccccc12	105.0	0.0	-5.3	107.0	3.0	.	.	.
Cc1oc(C)c(C(=O)O)c1C(=O)O	55.0	3.0	-1.2	45.0*[inhibitor]	-15.0	103.0	4.0	103.0
Cn1c(COc2ccccc2O)[n+](C)c2ccccc21	116.0	1.0	-3.7	109.0	15.0	.	.	.
COc1ccc(C(C(=O)NC2CCCCC2)N(CC2CCCO2)C(=O)C2COc3ccccc3O2)cc1OC (configuration not stated)	104.0	1.0	-9.6	129.0*	7.0	100.0	8.0	102.0
COc1cc(C(=O)N/C(=C\c2cn(C)c3ccccc23)C(=O)NCCCN2CCOCC2)cc(OC)c1OC	104.0	0.0	11.4	100.0	5.0	.	.	.
COc1ccc(C(=O)N(CC2CCCO2)C(C(=O)NC2CCCC2)c2ccc(Cl)cc2)cc1OC (configuration not stated)	99.0	4.0	-0.5	103.0	1.0	.	.	.
CCN(CC)c1ccc(C=Nc2cccnc2Cl)c(O)c1	66.0*[inhibitor]	1.0	5.7	92.0	-5.0	97.0	2.0	102.0
C=Cn1cc[n+](CC(=O)C(C)(C)C)c1	107.0	0.0	-4.0	137.0*	2.0	106.0	10.0	106.0
NS(=O)(=O)c1ccc(NC(=O)CSc2nnc3n2CCCCC3)cc1	.	4.0	-5.2	.	.	.	.	.
COc1ccccc1C(CNC(=O)c1cccc(S(=O)(=O)N2c3ccccc3CC2C)c1)N(C)C (configuration not stated)	.	.	9.1	.	.	.	.	.
CC(C)CN(C(=O)c1cccc(Cl)c1)c1c(N)n(CC(C)C)c(=O)[nH]c1=O	99.0	0.0	7.1	102.0	1.0	.	.	.
O=[N+]([O-])c1cc(Cc2ccccc2)cc(C=Nc2ccc(N3CCOCC3)cc2)c1O	97.0	9.0	15.4	146.0*	0.0	89.0	-5.0	96.0
Cc1cc(O)c(C(C)C)cc1NC(=O)Nc1ccc([N+](=O)[O-])cc1	.	.	4.9	.	.	.	.	.
Cc1cccc2c1-c1sc(C(=O)Nc3ccccc3N3CCN(C)CC3)cc1CO2	162.0*	0.0	24.0	103.0	4.0	198.0	46.0	111.0
CCC(C)[C@H](N)c1cn([C@@H](Cc2cc3ccccc3[nH]2)C(=O)N2CCNCC2)nn1 (some centres not stated)	151.0*	.	1.9	92.0	34.0	147.0	45.0	111.0
COc1cc(O)c(C(CC(=O)N2CCOCC2)c2cc(OC)c(OC)c(OC)c2)c(OC)c1 (configuration not stated)	154.0*	.	-1.8	126.0	3.0	97.0	2.0	101.0
CCCN(CCC)CC(O)Cn1cc(/C=C/C(=O)c2ccccc2)c2ccccc21 (configuration not stated)	154.0*	.	19.0	88.0	21.0	150.0	21.0	99.0
